# Inconclusive results are not listed. Values without a mark were called inactive. The source made the active and inactive calls. Unless noted, calls follow the shape of the full dose curve.
# Molecular target: Peroxisome proliferator-activated receptor gamma (Homo sapiens) (UniProt P37231)
# Test: qHTS assay to identify small molecule antagonists of the peroxisome proliferator-activated receptor gamma (PPARg) signaling pathway (AID 743191); also: nearly all actives have a fitted effect of over 30% in size
# Conditions: HEK293H PPARg-UAS-bla, beta-lactamase ratio, antagonist, 17 h; series mostly up to 62.6 µM; ratio activity, negative = inhibition: at the top concentration
# Summary of the method: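 GeneBLAzer PPARg UAS-bla HEK293H cells, 5 h post-plating, exposed to compounds 17 h at 37C. LiveBLAzer B/G FRET substrate added for 1 h at room temperature; beta-lactamase reporter read by fluorescence intensity.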
# % is scaled to controls: 0 for no effect and ±100 for the full control effect; potency is read from the fitted curve at half-maximal effect.
# Peroxisome proliferator-activated receptor gamma (Homo sapiens), sequence (P37231 whole entry, looked up): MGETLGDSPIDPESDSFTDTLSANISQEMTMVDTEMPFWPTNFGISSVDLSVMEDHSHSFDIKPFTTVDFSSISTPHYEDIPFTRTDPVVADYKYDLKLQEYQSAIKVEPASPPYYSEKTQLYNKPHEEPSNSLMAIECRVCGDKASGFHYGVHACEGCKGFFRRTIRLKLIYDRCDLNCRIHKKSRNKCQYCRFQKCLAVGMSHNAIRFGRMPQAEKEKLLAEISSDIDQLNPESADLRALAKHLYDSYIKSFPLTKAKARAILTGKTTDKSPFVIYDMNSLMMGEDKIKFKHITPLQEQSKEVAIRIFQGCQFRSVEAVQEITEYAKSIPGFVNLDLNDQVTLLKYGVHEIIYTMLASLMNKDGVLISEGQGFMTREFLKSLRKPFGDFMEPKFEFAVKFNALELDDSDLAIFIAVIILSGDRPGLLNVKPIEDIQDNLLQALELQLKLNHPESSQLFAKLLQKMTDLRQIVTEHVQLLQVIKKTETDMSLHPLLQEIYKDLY
Structure (SMILES),"ratio activity, negative = inhibition [%]",Potency
N#CC1(c2ccc(F)cc2)CCC(=O)CC1,8.28,
Cc1cccc(N(C)C(=S)Oc2ccc3c(c2)C2CCC3C2)c1 (configuration not stated),-16.8,
O=c1cc(-c2ccc(O)cc2)oc2cc(O)cc(O)c12,,21.9 µM (active)
CCCCCCCC(=O)[O-].CCCCCCCC(=O)[O-].[Zn+2],5.07,
CCCCCOc1ccccc1/C(=C\SC)n1ccnc1,,29.8 µM (active)
CN(C)CCCOC1(Cc2ccccc2)CCCCCC1,-3.53,
C/C(=C(/OCCOc1ccc(Cl)cc1)c1ccc(Cl)cc1Cl)n1ccnc1,0.835,
Nc1cc(C(F)(F)F)ccc1S,-0.683,
COC(=O)c1cc(Cl)ccc1OC,-6.38,

# Test system: not listed separately
# Test: qHTS assay to identify small molecule antagonists of the peroxisome proliferator-activated receptor gamma (PPARg) signaling pathway - cell viability counter screen (AID 743194; active = well fitted cell-killing curve with a large enough effect in the repeat runs; also: nearly all actives have a fitted effect of over 55% in size)
# Conditions: PPARg-bla HEK293H viability, CellTiter-Glo luminescence, 17 h, co-treated with 50 nM rosiglitazone; series mostly up to 62.6 µM; activity change, negative = cytotoxicity: at the top concentration
# Summary of the method: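 Cytotoxicity counter screen in PPARg-bla HEK293H cells, same wells as reporter assay. Compounds plus 50 nM rosiglitazone (final) for 17 h at 37 C, then viability read by CellTiter-Glo luminescence.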
Structure (SMILES),Potency,"activity change, negative = cytotoxicity"
CCCCCCCCOC(=O)c1ccc(O)cc1,inactive,
N#CC1(c2ccc(F)cc2)CCC(=O)CC1,,10.8%
Cc1cccc(N(C)C(=S)Oc2ccc3c(c2)C2CCC3C2)c1 (configuration not stated),,-14.2%
O=c1cc(-c2ccc(O)cc2)oc2cc(O)cc(O)c12,inactive,
Cc1oc(-c2ccccc2)nc1CCC(=O)c1ccc(CC2SC(=O)NC2=O)cc1 (configuration not stated),,-12%
NC(=O)C1(N2CCCCC2)CCN(CCCN2c3ccccc3CCc3ccc(Cl)cc32)CC1,29.8 µM (active),
CC1=C(C(=O)OC(C)C)C(c2cccc([N+](=O)[O-])c2)C(C(=O)OC2CN(C(c3ccccc3)c3ccccc3)C2)=C(N)N1 (configuration not stated),23.7 µM (active),
COC(=O)C1=C(C)NC(C)=C(C(=O)OCCc2ccc(N3CCN(C(c4ccccc4)c4ccccc4)CC3)cc2)C1c1cccc([N+](=O)[O-])c1 (configuration not stated),,5.82%
OCCN(CCO)c1nc(N2CCCCC2)c2nc(N(CCO)CCO)nc(N3CCCCC3)c2n1,,-11.5%
CCCCCCCC(=O)[O-].CCCCCCCC(=O)[O-].[Zn+2],,13.8%
CN(C)[C@@H]1C(=O)C(C(N)=O)=C(O)[C@@]2(O)C(=O)C3=C(O)c4c(O)cccc4C[C@H]3C[C@@H]12,,-17.7%
CCCCCOc1ccccc1/C(=C\SC)n1ccnc1,,-10.4%
O=[N+]([O-])c1cc([N+](=O)[O-])c2ccc(S(=O)(=O)O)cc2c1O,,-14.3%
Cc1[nH]nc2c1N=C(c1ccccc1Cl)c1cc([N+](=O)[O-])ccc1N2,38.9 µM (active),
CN(C)CCCOC1(Cc2ccccc2)CCCCCC1,,-9.74%
O=c1[nH]sc2cc(Cl)ccc12,,-31.1%
CN1CCC(Nc2ncc3ncnc(Nc4ccc(F)c(Cl)c4)c3n2)CC1,,-13.5%
Cc1cccc2c1cc1ccc3cccc4ccc2c1c34,,-0.0882% [at 81.1 µM]
O=C(N/N=C/c1ccccc1O)c1ccncc1,,-15.9%
CCc1cc(SCc2sc(-c3ccc(C(F)(F)F)cc3)nc2CN2CCN(c3ccc(OC)cc3)CC2)ccc1OCC(=O)O,24.5 µM (active),
CCC(CN)=C(c1ccccc1)c1ccccc1,,-10.6%
Nc1cc(C(F)(F)F)ccc1S,,8.04%
CCCCCCCCNC(C)C(O)c1ccc(SC(C)C)cc1 (configuration not stated),23.7 µM (active),
CCCCC(CC)COC(=O)c1ccccc1C(=O)O (configuration not stated),,-29.4% [at 81.1 µM]
COC(=O)c1cc(Cl)ccc1OC,,23.5%
Nc1ccc2c3c(cccc13)-c1ccccc1-2,49.5 µM (active),
Cc1cc(=O)oc2cc(N(C)C)ccc12,,11.6%
O=C(Oc1ccccc1)c1ccccc1C(=O)Oc1ccccc1,,-18.6%

# Test system: not listed separately
# Test: qHTS assay for small molecule agonists of the antioxidant response element (ARE) signaling pathway (AID 743202; active = well fitted activation curve with a large enough effect in the signal ratio in the repeat runs, not every such curve was filed as active; the % refers to the signal ratio)
# Conditions: HepG2 ARE-bla reporter, beta-lactamase FRET, 16 h; series mostly up to 73.3 µM; activation: at the top concentration
# Summary of the method: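 ARE-bla HepG2 cells (beta-lactamase reporter under the antioxidant response element), plated 5 hours, then exposed to compounds 16 hours at 37 C. LiveBLAzer B/G FRET substrate added for 2 hours at room temperature; fluorescence intensity read.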
Structure (SMILES),activation [%],Potency
CCCCCCCCOC(=O)c1ccc(O)cc1,13.7,
N#CC1(c2ccc(F)cc2)CCC(=O)CC1,1.52,
Cc1oc(-c2ccccc2)nc1CCC(=O)c1ccc(CC2SC(=O)NC2=O)cc1 (configuration not stated),,13.3 µM (active)
CCCCCCCC(=O)[O-].CCCCCCCC(=O)[O-].[Zn+2],-1.87,
Cc1ccc(O)c2ncccc12,,4.22 µM (active)
CCC(CN)=C(c1ccccc1)c1ccccc1,-0.861,
CC(C)(C)C1CCC(CC2=C(O)c3ccccc3C(=O)C2=O)CC1 (configuration not stated),,2.11 µM (active)
Nc1cc(C(F)(F)F)ccc1S,15.5,
COC(=O)c1cc(Cl)ccc1OC,-12.1,

# Test system: not listed separately
# Test: qHTS assay for small molecule agonists of the antioxidant response element (ARE) signaling pathway - cell viability counter screen (AID 743203); also: nearly all actives have a fitted effect of over 55% in size
# Conditions: ARE-bla HepG2 viability, CellTiter-Glo luminescence, 16 h; series mostly up to 73.3 µM; viability change, negative = cytotoxic: at the top concentration
# Summary of the method: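 ARE-bla HepG2 cells were plated, rested 5 h at 37C/5% CO2, then exposed to compounds in DMSO for 16 h. Viability was read as CellTiter-Glo luminescence after 30 min at room temperature, in the same wells as the ARE screen.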
Structure (SMILES),"viability change, negative = cytotoxic",Potency
N#CC1(c2ccc(F)cc2)CCC(=O)CC1,9.37%,
Cc1cccc(N(C)C(=S)Oc2ccc3c(c2)C2CCC3C2)c1 (configuration not stated),6.28%,
O=c1cc(-c2ccc(O)cc2)oc2cc(O)cc(O)c12,,inactive
Cc1oc(-c2ccccc2)nc1CCC(=O)c1ccc(CC2SC(=O)NC2=O)cc1 (configuration not stated),-4.28%,
CC[C@@]1(O)C(=O)OCc2c1cc1n(c2=O)Cc2c-1nc1ccccc1c2/C=N/OC(C)(C)C,,0.335 µM (active)
NC(=O)C1(N2CCCCC2)CCN(CCCN2c3ccccc3CCc3ccc(Cl)cc32)CC1,,16.8 µM (active)
COc1cccc(N)c1,5.06% [at 94.8 µM],
CC1=C(C(=O)OC(C)C)C(c2cccc([N+](=O)[O-])c2)C(C(=O)OC2CN(C(c3ccccc3)c3ccccc3)C2)=C(N)N1 (configuration not stated),,23.7 µM (active)
COC(=O)C1=C(C)NC(C)=C(C(=O)OCCc2ccc(N3CCN(C(c4ccccc4)c4ccccc4)CC3)cc2)C1c1cccc([N+](=O)[O-])c1 (configuration not stated),5.18%,
OCCN(CCO)c1nc(N2CCCCC2)c2nc(N(CCO)CCO)nc(N3CCCCC3)c2n1,3.37%,
CCCCCCCC(=O)[O-].CCCCCCCC(=O)[O-].[Zn+2],10.7%,
CN(C)[C@@H]1C(=O)C(C(N)=O)=C(O)[C@@]2(O)C(=O)C3=C(O)c4c(O)cccc4C[C@H]3C[C@@H]12,-17.1%,
CCCCCOc1ccccc1/C(=C\SC)n1ccnc1,-14.4%,
O=[N+]([O-])c1cc([N+](=O)[O-])c2ccc(S(=O)(=O)O)cc2c1O,1.63%,
Cc1[nH]nc2c1N=C(c1ccccc1Cl)c1cc([N+](=O)[O-])ccc1N2,,15.4 µM (active)
CN(C)CCCOC1(Cc2ccccc2)CCCCCC1,-10.4%,

Structure (SMILES),"viability change, negative = cytotoxic",Potency
O=c1[nH]sc2cc(Cl)ccc12,-28.9%,
C/C(=C(/OCCOc1ccc(Cl)cc1)c1ccc(Cl)cc1Cl)n1ccnc1,,42.2 µM (active)
Cc1cccc2c1cc1ccc3cccc4ccc2c1c34,-1.6% [at 94.8 µM],
OCCN1CCN(CC/C=C2/c3ccccc3Sc3ccc(C(F)(F)F)cc32)CC1,,29.8 µM (active)
CCc1cc(SCc2sc(-c3ccc(C(F)(F)F)cc3)nc2CN2CCN(c3ccc(OC)cc3)CC2)ccc1OCC(=O)O,,15.4 µM (active)
CCC(CN)=C(c1ccccc1)c1ccccc1,-16.9%,
CC(C)(C)C1CCC(CC2=C(O)c3ccccc3C(=O)C2=O)CC1 (configuration not stated),-20.9%,
Nc1cc(C(F)(F)F)ccc1S,-0.812%,
Nc1nc2ccccc2n1Cc1ccc(F)cc1,5.26%,
CCCCCCCCNC(C)C(O)c1ccc(SC(C)C)cc1 (configuration not stated),,16.8 µM (active)
CCCCC(CC)COC(=O)c1ccccc1C(=O)O (configuration not stated),21.7% [at 94.8 µM],
COC(=O)c1cc(Cl)ccc1OC,-9.63%,
Nc1ccc2c3c(cccc13)-c1ccccc1-2,-8.56% [at 94.8 µM],
Cc1cc(=O)oc2cc(N(C)C)ccc12,-9.31%,
O=C(Oc1ccccc1)c1ccccc1C(=O)Oc1ccccc1,-7.63%,

# Source: PubChem BioAssay (Tox21)
